The list is not random: actives were taken first. Their share in the collection is about 2.2%.
IEC-6 tox-1 – cytotoxicity in IEC-6 intestinal epithelial cells, primary screen, cytotoxicity control for KLF5 inhibitor project, cell-based, luminescence | AID 1825, 2009 | IEC-6 cytotoxicity, luminescence viability | inhibition, % at 5 µM | 0.78% of 290,000 active
Ba/F3 V617F tox – reduced viability of JAK2V617F-dependent Ba/F3 cells, primary screen, JAK2V617F inhibitor project, cell-based, Ba/F3 EpoR-JAK2V617F, luminescence. 1.1% of 220,000 active. inhibition, % at 5.6 µM. ATP luminescence;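 active means inhibition above the campaign mean plus 3 SD over all tested compounds, cut at about 24% in these data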;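 further: cytokine-independent growth of Ba/F3 cells driven by EpoR plus mutant JAK2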
KLF5 inhibitor – KLF5 expression inhibitors, primary screen, DLD-1 cells, luminescence. DLD-1 KLF5 promoter-luciferase reporter. inhibition, % at 5 µM. 0.23% of 290,000 active. AID 1700, 2009;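 active means inhibition above a per-plate limit of that plate's mean compound inhibition plus 3 SD, cut at about 60% in these data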;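 further: higher means less KLF5 promoter-driven luciferase light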
BaF3 parental – parental Ba/F3 cell viability inhibition, counter-screen for JAK2V617F inhibitor project, murine pro-B, CellTiter-Glo luminescence. CellTiter-Glo ATP luminescence. inhibition, % at 5.6 µM. 1.1% of 220,000 active. AID 1486, 2009;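 active means inhibition above a per-campaign cutoff, the mean inhibition of all tested compounds plus 3 SD, cut at about 27% in these data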
APP 5UTR inh – inhibitors of APP translation via 5'UTR reporter, primary screen, APP 5'UTR luciferase, SH-SY5Y cells; inhibition, % at 2 µM; 0.82% of 190,000 active; SH-SY5Y APP 5'UTR-luciferase reporter, luminescence; AID 1285, 2008;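 active means inhibition above a set limit, derived from the sample mean plus 3 SD, cut at about 45% in these data; inconclusive means one replicate passes the limit while the other fails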
aSyn 5UTR inh – MLPCN primary screen, SNCA 5' untranslated region; alpha-synuclein 5'UTR reporter, inhibitor activity; inhibition, % (tested at 7.5 µM); 0.82% of 300,000 active; AID 1813, 2009; in the data active means inhibition above about 60%; inconclusive means no clear call, values can overlap the other calls;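 further: H4 neuroglioblastoma cells stably carrying SNCA 5'UTR luciferase fusion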
KLF5 confirm – KLF5 expression inhibitors, confirmation, DLD-1 cells, luminescence; shares compounds with KLF5 inhibitor; DLD-1 KLF5 promoter firefly luciferase reporter; inhibition, % at 4 µM; 79% of 610 active; AID 1834, 2009;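 active means inhibition above a set limit taken from the earlier primary screen, cut at about 63% in these data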
IEC-6 tox-2 – cytotoxicity in rat IEC-6 cells, cytotoxicity control for KLF5 inhibitor project, cell-based, luminescence, triplicate; 56% of 610 active; shares compounds with KLF5 inhibitor; inhibition, % at 4 µM; IEC-6 rat intestinal cells, viability luminescence; in the data active means inhibition above about 23%;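 further: cells exposed to compounds for 48 hours before viability read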
IEC-6 cytotox cf – cytotoxic compounds in IEC-6 epithelial cells, confirmation, cytotoxicity control, cell-based, luminescence. shares compounds with IEC-6 tox-1. IEC-6 rat intestinal epithelial viability. inhibition, % at 5 µM. 63% of 1,900 active. AID 1907, 2009
A number is an active result; 0 = inactive; ? = inconclusive; - = no result given. Unless noted, no stated cut-off is given here; in the data, active means inhibition above about 22%; inactive means the rest.

SMILES	IEC-6 tox-1	Ba/F3 V617F tox	KLF5 inhibitor	BaF3 parental	APP 5UTR inh	aSyn 5UTR inh	IEC-6 cytotox cf	others
COc1ccc(C(=O)/C(=C\c2ccco2)N2C=CC=CC2=C(C#N)C#N)cc1	83	99	69	100	84	77	62	KLF5 confirm=0;IEC-6 tox-2=50
CCCNC(=O)CCn1nc(-c2ccc(C)cc2)c2ccccc2c1=O	0	-	0	-	-	0	-
Oc1cccc(-c2nc3ccccc3s2)c1	0	0	0	0	0	0	-
CCc1cc2ccc(C)c(C)c2nc1SCC(=O)Nc1cc(C)on1	35	-	0	-	-	0	32
CCCCn1c(=O)[nH]c(=O)c2c1nc(-c1ccccc1F)n2Cc1ccccc1OC	0	0	0	0	0	0	-
Cc1c(C(=O)OCC(=O)Nc2ccc3c(c2)OCO3)cccc1[N+](=O)[O-]	0	0	0	0	0	0	-
C=CC#CC[N+]1(CC#Cc2ccccc2)CCOCC1	0	0	0	0	0	0	-
CC(C)C[C@H](NC(=O)N1CCn2c1nc1ccccc12)C(=O)NCc1ccc2c(c1)OCO2	0	-	0	-	-	0	-
Cc1ccc(C(=O)c2cc([N+](=O)[O-])ccc2N2CCOCC2)c(C)c1	91	76	74	84	94	98	59	KLF5 confirm=84;IEC-6 tox-2=70
CC1=CC(C)(C)N(S(=O)(=O)c2ccc(F)cc2)c2ccc(C)cc21	0	0	0	0	0	0	-
CCOc1ccc(NC(=O)NNC(=O)C(C)Oc2ccccc2OC)cc1 (stereo unspecified)	0	-	0	-	-	0	-
COc1ccc(S(=O)(=O)N2CCOc3ccccc32)cc1	60.2	-	0	-	-	0	37.3
COc1cccc(CNC(=O)c2cc(S(=O)(=O)N3CCCC3)cn2C)c1	0	-	0	-	-	0	-
CCOC(=O)c1c(NC(=O)c2ccc(S(=O)(=O)N3CCOCC3)cc2)sc2c1CC(C)(C)NC2(C)C	0	-	0	-	-	0	-
COc1cc(C(=O)N/N=C/c2ccsc2C)cc(OC)c1OC	89.3	83.0	76.0	85.0	95.9	92.1	60.2	KLF5 confirm=86.4;IEC-6 tox-2=66.4
COc1ccccc1/C=N/n1cnnc1	0	0	0	0	0	0	-
COc1ccc([N+](=O)[O-])cc1NC(=O)Cn1ccc(C(F)(F)F)n1	0	0	0	0	0	0	-
O=C1OCC2=C1C(c1ccc(F)cc1)c1cc3c(cc1N2)OCCO3 (stereo unspecified)	94.7	95.7	98.4	95.7	93.7	-	86.1	KLF5 confirm=91.8;IEC-6 tox-2=84.1
O=C(NCCCN1CCOCC1)C(=O)N/N=C/c1c(Cl)cccc1Cl	0	0	0	0	0	0	-
Cc1ccnc(NC(=O)c2ccccc2NC(=O)c2ccc(Cl)cc2Cl)c1	78	-	67	-	-	69	59	KLF5 confirm=69;IEC-6 tox-2=49
Cc1cccc(C)c1OCC(=O)NNC(=S)NC(=O)C1CC1	29	-	0	-	-	0	0
COc1ccc(C(=O)COC(=O)CCCC(=O)NC2CCCCC2)cc1	0	-	0	-	-	0	-
CC(C)(C)c1ccc(-c2noc(CCC(=O)NCC3CCCO3)n2)cc1 (stereo unspecified)	0	0	73.6	0	59.7	104.2	-	KLF5 confirm=67.3;IEC-6 tox-2=0
Cc1ccc(/C=N/NC(=O)c2c(-c3ccccc3)noc2C)c(O)c1	25.9	-	66.5	-	-	0	0	KLF5 confirm=63.1;IEC-6 tox-2=23.1
COc1cc(C2=NOC(C(=O)NCc3ccc(F)cc3)C2)cc(OC)c1OC (stereo unspecified)	86	79	73	78	95	77	55	KLF5 confirm=85;IEC-6 tox-2=65
SMILES	IEC-6 tox-1	Ba/F3 V617F tox	KLF5 inhibitor	BaF3 parental	APP 5UTR inh	aSyn 5UTR inh	IEC-6 cytotox cf	others
COc1cc(OC)cc(C(=O)N2CCN(C(=O)c3ccc(OC)c(OC)c3)CC2)c1	0	0	0	0	0	0	-
CCCCOc1ccc(N2C(N)=NC(N)=NC23CCCCC3)cc1	0	-	0	-	-	0	-
COc1ccc(/C=C/C(=O)Nc2ccccc2C(=O)NCC(c2ccc(OC)cc2)N(C)C)cc1 (stereo unspecified)	0	-	0	-	-	0	-
Cc1cccc(C)c1OCCNC(=O)C(=O)NCc1ccco1	77.1	76.8	65.3	80.5	84.8	0	59.0	KLF5 confirm=82.6;IEC-6 tox-2=61.3
CSc1nc(N(C)NC(=O)c2ccccc2)c2ccccc2n1	78.1	69.5	75.9	69.0	95.8	0	55.3	KLF5 confirm=75.2;IEC-6 tox-2=64.9
COc1cc2c(ccc3cc(OC)c(OC)c(O)c32)cc1O	-	-	-	-	-	0	-
O=c1cnnc(N/N=C/c2ccccn2)[nH]1	0	41	76	51	-	75	-	KLF5 confirm=72;IEC-6 tox-2=50
O=[N+]([O-])c1ccc(N/N=C/c2cccnc2)cc1	24	-	0	-	-	0	0
Cc1cc(NC(=O)CSc2nnc(-c3ccc(O)cc3)o2)no1	0	0	0	0	-	0	-
Cc1ccc(OCCn2cnc3cc([N+](=O)[O-])ccc3c2=O)cc1	0	0	0	0	0	0	-
CC(=O)O[C@H]1[C@H](C)OC=C[C@@H]1OC(C)=O	0	-	0	-	-	0	-
O=[N+]([O-])c1ccc(S(=O)(=O)c2ccccc2)nc1	101	-	0	-	-	0	85
Brc1ccc(C2=Nn3c(nnc3-c3n[nH]c4c3CCC4)SC2)cc1	77.4	75.0	67.5	80.5	94.4	86.0	58.8	KLF5 confirm=67.4;IEC-6 tox-2=62.8
CCn1ncc(CNC(=O)C2(C)CC2(Cl)Cl)c1C (stereo unspecified)	0	0	0	0	0	0	-
Cc1cccc(OCC(=O)NCCCNC(=O)c2ccco2)c1	0	-	0	-	-	0	-
O=C(/C=C/c1ccccc1)Nc1cc(NC(=O)/C=C/c2ccccc2)cc(C(=O)O)c1	0	-	0	-	-	0	-
Cc1ccc2nc(NC(=O)[C@H](C)N3C(=O)C4CC=CCC4C3=O)sc2c1 (stereo partly specified)	0	0	74	0	0	63	-	KLF5 confirm=0;IEC-6 tox-2=0
CSc1nc(N(C)NC(=O)c2ccc(Cl)cc2)c2ccccc2n1	80.1	79.9	64.8	78.4	94.9	92.6	62.6	KLF5 confirm=75.3;IEC-6 tox-2=63.7
COc1ccc(OC)c(Nc2cc(-c3ccccc3)nc(N)n2)c1	89	83	65	76	94	68	57	KLF5 confirm=71;IEC-6 tox-2=58
COc1cc(-c2noc(C)c2C#Cc2ccccn2)cc(OC)c1OC	81.9	-	62.3	-	-	85.8	61.6	KLF5 confirm=70.9;IEC-6 tox-2=60.7
NC1=C(Br)C(=O)c2ccccc2C1=O	29	0	0	0	-	65	0
